In the library only some 6.9% were active in any assay of this set; here they are far more common.
SW480 rerep: DNA re-replication induction in SW480 cells. SW480 DNA re-replication, Hoechst DNA content imaging, 48 h. Potency, µM (top dose mostly 46.1 µM), inactives show at the highest dose re-replication activation, most hits filed as activators. hit rate 1.8% among 340,000. AID 624297; further: potency means the concentration at half of the fitted maximal effect; % of control where 0% means no effect; nearly all actives have a fitted effect of over 55% in size
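Cells (250 per well) received 23 nL compound or DMSO by pin tool and were kept 48 hr at 37 C, 5% CO2. Nuclei were then stained with Hoechst for 40 min and scanned for DNA content.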
Giardia kill: kills Giardia lamblia. activity change, % at 7.66 µM, hits read low. Giardia lamblia trophozoite viability. hit rate 0.15% among 340,000; in the data active means activity change below about -80%; inconclusive means between about -30% and that limit;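 further: parasites exposed to compound for two days anaerobically before the ATP read; on the % scale 0 is the no-effect control and ±100 the full control effect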
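Anaerobic 48 hrs incubation at 37 deg C of 100 trophozoites/well with test compounds; ATPLite 1-Step luminescence, 15-30 min RT, reports cellular ATP as viability.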
Vif-APOBEC3G blk: Vif-A3G binding inhibition | Q9HC16 | HeLa A3G-eYFP + Vif (tagged APOBEC3G with the HIV-1 protein that degrades it), YFP fluorescence, overnight | Potency, µM (series often up to 46.1 µM), inactives show at the top dose activity, negative = active, usual class: inhibitors | hit rate 0.076% among 410,000 | AID 602310; further: potency means the concentration at half of the fitted maximal effect; on the % scale 0 is the no-effect control and ±100 the full control effect; nearly all actives have a fitted effect of over 60% in size
Target sequence (Q9HC16 whole entry, looked up): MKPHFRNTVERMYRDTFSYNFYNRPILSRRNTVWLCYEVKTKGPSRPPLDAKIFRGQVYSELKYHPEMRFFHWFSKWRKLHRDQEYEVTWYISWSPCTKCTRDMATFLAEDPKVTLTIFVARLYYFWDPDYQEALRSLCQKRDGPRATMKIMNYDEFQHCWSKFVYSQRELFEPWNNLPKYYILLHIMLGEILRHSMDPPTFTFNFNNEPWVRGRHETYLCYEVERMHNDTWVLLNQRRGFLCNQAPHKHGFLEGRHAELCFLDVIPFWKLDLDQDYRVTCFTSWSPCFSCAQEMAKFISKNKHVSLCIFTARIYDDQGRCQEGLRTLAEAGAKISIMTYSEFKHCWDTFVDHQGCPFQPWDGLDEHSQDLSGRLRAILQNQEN
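Read-out is eYFP fluorescence (Ex 488/Em 500-530) from Vif-expressing HeLa A3G-eYFP cells; more signal means A3G escaped Vif-mediated degradation. Cells plated overnight, compound pinned in, incubated overnight at 37 deg C.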
MCF10A rereplic: induces DNA re-replication in MCF 10a normal breast cells; MCF 10A DNA re-replication, Hoechst nuclear intensity, 48 h; Potency, µM (top dose mostly 46.1 µM), without a hit: at the highest dose activity, positive = re-replication, actives largely listed as activators; hit rate 2.9% among 350,000; AID 624296; further: potency means the concentration at half of the fitted maximal effect; % of control where 0% means no effect; nearly all actives have a fitted effect of over 50% in size
IL1B secr inh: blocks inflammasome-driven IL-1 beta release; THP-1 LPS/ATP IL-1B secretion, AlphaLISA, 16 h; active compounds read low; hit rate 4.7% among 360,000; AID 743279; activity change, % at 57.5 µM; in the data active means activity change below about -50%; inconclusive means mostly about -30% to -49%; further: on the % scale 0 is the no-effect control and ±100 the full control effect
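Secreted IL-1B measured by AlphaLISA bead assay after 16 h compound exposure of THP-1 cells; compounds (final up to 57.5 uM) added 1 h before LPS (250 ng/mL) and ATP (1.25 mM) stimulation; lower signal means less secretion.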
Vif-APOBEC3F blk: inhibitors of Vif-A3F interaction; hit rate 0.2% among 390,000; HeLa A3F-eYFP + Vif (tagged APOBEC3F with the HIV-1 protein that degrades it), YFP fluorescence increase; AID 602313; Potency, µM (series often up to 46.1 µM), for the others: at the highest dose activity, negative = active; further: potency means the concentration at half of the fitted maximal effect; % of control where 0% means no effect; nearly all actives have a fitted effect of over 65% in size
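HeLa cells stably expressing A3F-eYFP plus Vif, plated and incubated overnight at 37 deg C, then exposed to compounds overnight at 37 deg C. Blocked degradation read as raised yellow fluorescence (Ex 488/Em 500-530).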
* = called active by the depositor; ? = inconclusive; . = no result shown; [ ] = remark or other dose. Unless noted, the call rests on the fitted dose curve; in most records, active means well fitted curve in the direction sought with a large enough effect; inconclusive means small, poorly fitted or top-dose-only effect, or another doubt; inactive means no such curve, though single readings can be large; an effect the other way counts as inactive or inconclusive.

SMILES	SW480 rerep	Giardia kill	Vif-APOBEC3G blk	MCF10A rereplic	IL1B secr inh	Vif-APOBEC3F blk
Oc1ccc(N=Nc2ccccc2)o1	?	16.0	-25.6%	?	-89.9*	-3.8%
O=c1[nH]c(SCc2nc3ccccc3c(=O)n2-c2ccccc2C(F)(F)F)nc2ccccc12	-1.1%	15.3	-4.6%	?	-81.3*	-3.4%
CC1=CC2=NC(=O)/C(=C\c3cccn3CCOc3ccc(C)c(C)c3)C(=N)N2O1	3.2%	-8.8	-4.6%	-2.3%	-60.2*	-14.0%
CCOCCCNC(=S)N1CCCN(c2nc3cc(C)ccc3cc2C#N)CC1	4.6%	1.4	0.0%	0.5%	11.6	12.3%
COc1ccccc1-c1cc(C(F)(F)F)nc(S(=O)(=O)CCCC(=O)O)n1	3.55µM*	-8.1	-16.2%	?	-87.4*	-4.8%
CCc1nn(CC(=O)NCCc2ccc(OC)cc2OC)c(=O)c2cc3sccc3n12	.	.	-0.9%	.	.	1.5%
COc1c(C(=O)Nc2ccc3[nH]c(=O)[nH]c3c2)cc2ccccc2c1Br	?	4.4	-0.7%	11.2µM*	5.7	-10.1%
COc1ccc(C)cc1NC(=O)Cn1c(=O)ccc2cc(S(=O)(=O)N3CCC(C)CC3)ccc21	.	.	-10.8%	.	.	6.6%
Oc1ccc(Nc2nc3ccccc3nc2Nc2ccc(O)cc2)cc1	4.61µM*	-2.2	?	1.46µM*	-4.1	?
CCN(C(=O)COC(=O)/C=C/c1c(C)nn(Cc2ccc(C)cc2)c1C)C1CCS(=O)(=O)C1 (configuration not stated)	16.4µM*	18.2	0.0%	-2.8%[9.22 µM]	29.7	-0.9%
COc1ccccc1NC(=O)CSC1=Nc2ccccc2C2=NC(Cc3ccccc3)C(=O)N12 (configuration not stated)	.	.	-1.1%	.	.	0.4%
CCOC(=O)CSc1c(-c2cccs2)[nH]c2ccccc12	?	8.3	-11.0%	23.1µM*	8.1	-10.6%
CN1CCN(C(c2ccccn2)c2cc(Cl)c3cccnc3c2O)CC1 (configuration not stated)	?	6.6	1.3%	14.6%	26.8	-4.8%
NC(=O)C1CCN(Cc2nc3cc(Cl)ccc3c(=O)[nH]2)CC1	-0.2%	25.1	-0.1%	20.6µM*	22.9	6.4%
CCOc1ccc(-c2nonc2NC(=O)c2oc3ccc(Cl)cc3c2C)cc1	.	.	-22.6%	.	.	1.6%
Cc1ccc(C2C3=C(CCCC3=O)Nc3nc(SCC(=O)NCc4ccco4)[nH]c(=O)c32)cc1 (configuration not stated)	2.0%	7.0	-0.7%	-3.9%	32.2	3.0%
CCC(=O)Nc1nnc(S(=O)(=O)N(C)Cc2ccccc2)s1	.	.	5.3%	.	.	1.5%
Cc1ccc(CSc2c(C)cnc3c2c(=O)n(C)c(=O)n3C)cc1	.	.	1.1%	.	.	-12.4%
COc1cc(OC)cc(C(=O)Nc2nnc(NC(=S)Nc3ccccc3)s2)c1	9.1%	7.2	2.9%	10.3µM*	33.3	0.9%
CCOC(=O)c1sc2nc(-c3ccco3)c3c(c2c1N)CC(C)(C)OC3	125.5%	-22.6	-29.5%	23.1µM*	-52.6*	?
COc1ccc2nc3ccccc3nc2c1NC(=O)c1ccc(Cl)cc1	0.4%	13.6	-11.3%	18.3%	35.0	11.2µM*
Cc1ccc(-c2cc(-c3ccc(F)cc3)c(C#N)c(N)n2)o1	20.6µM*	-3.4	-20.6%	4.11µM*	0.8	-16.4%
COc1ccc(S(=O)(=O)NCCc2csc(-c3ccc(F)cc3)n2)cc1	.	.	2.2%	.	.	1.5%
CC(C)Nc1nc(NCCOc2ccccc2Cl)c2sc(-c3ccccc3)cc2n1	.	.	?	.	-103.5*	.
C=CS(=O)(=O)c1sc(Cl)c(N2CCOCC2)c1[N+](=O)[O-]	11.5%	3.3	-11.3%	19.6%	-111.8*	-0.1%
SMILES	SW480 rerep	Giardia kill	Vif-APOBEC3G blk	MCF10A rereplic	IL1B secr inh	Vif-APOBEC3F blk
CCc1noc(-c2ccc(N(C)Cc3ccc(OC)cc3)c([N+](=O)[O-])c2)n1	.	.	-11.0%	.	.	-14.4%
Cc1nc(Sc2nnnn2C2CC2)c2c(-c3ccccc3)csc2n1	.	.	1.1%	.	.	.
O=C(NCc1ccccc1)c1nc(S(=O)(=O)Cc2ccccc2)ncc1Cl	-18.1%	11.5	?	?	-97.6*	4.7%
CCCCc1ccc(Nc2cc(C)nc(-n3nc(C)cc3C)n2)cc1	.	.	-9.1%	.	.	-0.1%
C=CCn1c2ccccc2c2nnc(SCCN3CCOCC3)nc21	3.3%	15.1	2.0%	26.7%	-70.7*	0.9%
COc1ccc(N2CCN(Cc3nnc(-c4cccc(Br)c4)o3)CC2)cc1	.	.	-0.2%	.	.	-6.5%
Cc1ccc2[nH]c3c(c2c1)CCCC3NC(=O)CCl (configuration not stated)	8.2µM*	1.3	?	20.6µM*	-100.4*	-2.2%
COc1ccccc1NCC(O)COc1ccc(C(C)(C)C)cc1 (configuration not stated)	1.9%	16.7	-4.1%	?	-105.8*	9.3%
O=C(O)c1ccccc1C(=O)N1CCN(c2ncccn2)CC1	-5.2%	1.0	-0.6%	-0.9%	32.4	14.5%
O=C(Nc1ccc(C(=O)OCc2cc(=O)n3c4c(sc3n2)CCCC4)cc1)c1ccc(F)cc1	.	.	4.0%	.	.	1.4%
COc1ccc(NC(=O)NCc2ccco2)c(OC)c1	-0.6%	-9.6	0.1%	3.0%	1.0	-0.5%
CC(=O)N1c2ccccc2C(=O)C1N1CCN(c2cc(Cl)ccc2C)CC1 (configuration not stated)	.	.	0.3%	.	.	-2.1%
O=C1OCCN1C(=O)[C@H]1[C@H](c2ccc([N+](=O)[O-])cc2)C(c2cccc(Cl)c2)=NN1c1ccc(Br)cc1	-6.7%	-12.3	-2.3%	-3.2%	-7.4	-4.3%
O=C(NCCCN1CCOCC1)c1ccc2c(c1)N(Cc1ccccc1)C(=O)c1ccccc1S2	10.3%	-1.5	0.5%	?	?	0.3%
COc1ccc(N2CCN(C(=O)COc3ccccc3C#N)CC2)cc1	.	.	2.9%	.	.	-2.4%
Cn1nc(C(C)(C)C)cc1C(=O)N1CCCCC1c1cc(C(=O)Nc2ccc(F)c(Cl)c2)no1 (configuration not stated)	.	.	-3.5%	.	-63.5*	.
COc1ccc(/C=C/C(=O)c2ccccc2)cc1COc1ccc(F)cc1	?	1.4	-19.1%	?	-52.4*	-12.6%
C/C(N)=C(/C#N)C(=O)CSc1nnc(-c2ccc3c(c2)OCO3)o1	11.6µM*	9.6	-0.5%	3.6%	9.4	1.6%
CCC(C(=O)N1CCN(c2cccc(Cl)c2)CC1)c1ccccc1 (configuration not stated)	16.1%	2.9	-3.2%	?	-64.1*	-3.5%

Screens: PubChem BioAssay, National Center for Advancing Translational Sciences (NCATS)
